Screening data as filed in PubChem.
Beta apoptosis = blocks beta cell apoptosis; INS-1E cytokine-induced death, ATP luminescence, 48 h; percent of positive-control rescue, neutral wells zero; protection from apoptosis, % (concentration not given with the values); hit rate 0.8% among 300,000; AID 435005;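 active = Every replicate reaches about 75%, or at least half do and their mean reaches it too, limit read from the data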;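 note: 0% = cytokine-treated negative control wells and 100% = positive control rescue; higher means more ATP so stronger rescue from cytokine killing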
Calb FLC = C. albicans growth modulation with fluconazole | C. albicans CaCi-2 (fluconazole-resistant clinical isolate) + fluconazole, Alamar Blue growth, 48 h | AID 1979 | hit rate 0.57% among 300,000 | growth inhibition, % (test concentration not listed);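 active = growth inhibition above about 58% in most replicates, limit read from the data, passing the limit was not always enough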;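 note: all wells also contain fluconazole at 8 µg/ml as a sub-toxic cotreatment; 0% = median of DMSO wells and 100% = median of geldanamycin control wells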
CSC inhib = blocks cancer stem cells | cancer stem cell-like cells viability, luminescence | inhibition, % at 7.5 µM | hit rate 1.1% among 300,000; in the data active = inhibition above about 75%; tested in HMLE shEcad cells
SKKanGAS inh = inhibitors of SKKanGAS S. pyogenes growth in kanamycin (SK-promoter or general growth effect) | BacTiter-Glo, 6 h | inhibition, % at 7.5 µM | hit rate 1.3% among 300,000;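 active = mean replicate score, as percent of positive control median, at least 50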;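 note: strain carries kanamycin resistance gene driven by streptokinase promoter and grows in 40 µg/ml kanamycin; loss of luminescence reflects streptokinase promoter inhibition or plain growth inhibition; 0% = median of DMSO wells and 100% = positive control at its reference dose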
MPTP block = permeability transition pore inhibition; inhibition, % at 10 µM; hit rate 1.4% among 360,000; isolated mouse mitochondria, Ca2+ swelling absorbance, 30 min; AID 602449;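 active = inhibition of 50% or more, scaled per plate between neutral and stimulator controls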;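 note: 0% = DMSO wells given calcium and 100% = 1 mM EGTA wells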
Mdm2-MdmX inh = inhibitors of human Mdm2/MdmX interaction. O15151+Q00987. SaOS-2 split-luciferase Mdm2/MdmX complementation, luminescence. inhibition, % at 8 µM. hit rate 3% among 330,000. AID 485346;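 active = inhibition of at least 50% at 8 µM in the primary screen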
Target sequence (O15151 whole entry, looked up): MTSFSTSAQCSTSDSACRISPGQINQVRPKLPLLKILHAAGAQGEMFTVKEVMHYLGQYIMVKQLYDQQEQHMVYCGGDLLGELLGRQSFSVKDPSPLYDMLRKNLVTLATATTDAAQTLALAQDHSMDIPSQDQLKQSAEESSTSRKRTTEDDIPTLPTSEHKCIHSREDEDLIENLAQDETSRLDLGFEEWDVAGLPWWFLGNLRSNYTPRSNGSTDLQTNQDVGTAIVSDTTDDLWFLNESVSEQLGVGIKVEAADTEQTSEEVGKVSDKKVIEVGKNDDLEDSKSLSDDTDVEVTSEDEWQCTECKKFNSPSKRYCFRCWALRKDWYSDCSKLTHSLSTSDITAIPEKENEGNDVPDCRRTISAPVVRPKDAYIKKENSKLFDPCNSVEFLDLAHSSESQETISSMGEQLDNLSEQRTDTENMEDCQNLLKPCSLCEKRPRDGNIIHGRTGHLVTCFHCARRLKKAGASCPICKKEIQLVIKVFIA
Target sequence (Q00987 whole entry, looked up): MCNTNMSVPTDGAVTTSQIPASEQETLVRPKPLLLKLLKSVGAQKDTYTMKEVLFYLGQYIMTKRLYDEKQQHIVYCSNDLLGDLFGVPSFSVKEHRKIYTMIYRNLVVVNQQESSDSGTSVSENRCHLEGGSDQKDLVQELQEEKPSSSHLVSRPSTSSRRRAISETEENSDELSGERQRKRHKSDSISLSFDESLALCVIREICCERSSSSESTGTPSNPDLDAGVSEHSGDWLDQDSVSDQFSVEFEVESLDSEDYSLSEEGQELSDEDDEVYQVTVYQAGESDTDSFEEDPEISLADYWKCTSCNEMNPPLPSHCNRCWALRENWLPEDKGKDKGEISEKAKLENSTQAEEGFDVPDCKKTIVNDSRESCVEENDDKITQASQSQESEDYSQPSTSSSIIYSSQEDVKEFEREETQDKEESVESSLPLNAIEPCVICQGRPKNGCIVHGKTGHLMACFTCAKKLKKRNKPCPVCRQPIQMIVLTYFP
The depositor's hits bear a star. Hits are enriched below; roughly 5.4% of the tested compounds scored in any of these assays.

Screening CCC(C)c1ccccc1NS(=O)(=O)c1cnn(CC)c1 (configuration not stated) returned Calb FLC 9, CSC inhib -12, SKKanGAS inh 53*, MPTP block 0 and Mdm2-MdmX inh 17.
For O=C(NCc1ccc(F)cc1)c1cccc2c1C(=O)c1ccc(Cl)cc1S2(=O)=O the results were Beta apoptosis -2, CSC inhib -18 and Mdm2-MdmX inh -16.
`CC(C)(C)CN1CCC(Oc2cccc(C(=O)NCCCOc3cccnc3)c2)CC1` gave Beta apoptosis 105*, Calb FLC -9, CSC inhib -1, SKKanGAS inh 3, MPTP block 2 and Mdm2-MdmX inh 27.
`COC(=O)[C@H](Cc1ccccc1)N(Cc1ccccc1)S(=O)(=O)N(Cc1ccccc1)[C@@H](Cc1ccccc1)C(=O)OC` gave Beta apoptosis 119*, CSC inhib -1, MPTP block 4 and Mdm2-MdmX inh 40.
For CN(C(=O)CSc1nnc(-c2ccco2)o1)C1CCCCC1 the results were Beta apoptosis 0, Calb FLC 95*, CSC inhib -14, SKKanGAS inh 11, MPTP block -4 and Mdm2-MdmX inh -14.
O=C(/C=C\Nc1ccccn1)c1ccccc1 was read as Beta apoptosis 2, Calb FLC -34, CSC inhib -12, SKKanGAS inh 8, MPTP block -1 and Mdm2-MdmX inh -42.
CCCCCCSc1ccc(-c2nc3cnccn3c2NC2CCCCC2)cc1 was read as MPTP block 2.
`CSc1cc(SC)ncn1` gave MPTP block 0.
For NC(=O)c1nsc(C(=O)N(Cc2ccc(F)cc2)C(C(=O)NCC2CCCO2)c2ccc(O)cc2)c1N (configuration not stated) the results were Calb FLC 3, SKKanGAS inh -2, MPTP block 0 and Mdm2-MdmX inh 10.
Screening CC1CCCCN1S(=O)(=O)c1ccc(C(=O)Nc2nnc(-c3ccccc3Cl)o2)cc1 (configuration not stated) returned Calb FLC 10, CSC inhib 42, SKKanGAS inh 97*, MPTP block -24 and Mdm2-MdmX inh 41.
For O=[N+]([O-])c1cc(/C=N/Nc2nc3ccccc3[nH]2)c(O)cc1O the results were Beta apoptosis 94*, Calb FLC 88*, CSC inhib 64 and SKKanGAS inh 97*.
`CC(C)Oc1cccc(C(=O)NC(=S)Nc2ccccc2N2CCOCC2)c1` gave Beta apoptosis 1, Calb FLC 0, CSC inhib 121*, SKKanGAS inh 34, MPTP block -1 and Mdm2-MdmX inh 29.
Screening CCC1CCCCN1CCCNC(=O)Cn1ncc2c([nH]c3ccc(C)cc32)c1=O (configuration not stated) returned Beta apoptosis -5, Calb FLC 13, CSC inhib -9, SKKanGAS inh -4, MPTP block -1 and Mdm2-MdmX inh 27.
`Cc1c(C(=O)N2CCCCCC2)nnn1-c1nonc1N` gave Beta apoptosis -10, Calb FLC -8, CSC inhib 5, SKKanGAS inh 0, MPTP block 2 and Mdm2-MdmX inh 21.
For COC(=O)c1ccc(CNC(=O)Cn2cnc3c(NCc4ccccc4)ncnc32)cc1 the results were MPTP block 0 and Mdm2-MdmX inh 27.
`COCCNC(=O)C(c1ccc(C)o1)N(CCOC)C(=O)Cn1nnc2ccccc21` (configuration not stated) gave Beta apoptosis -5, Calb FLC 82*, CSC inhib 5, SKKanGAS inh -3, MPTP block 1 and Mdm2-MdmX inh 9.
Screening O=C(Nc1ccccc1)C1=C[C@H](c2csc3ccccc23)C[C@H](OCCCCO)O1 returned Beta apoptosis -4, Calb FLC 12, CSC inhib -7, SKKanGAS inh 23, MPTP block 1 and Mdm2-MdmX inh 4.
Screening CCc1c(C(=O)Nc2ccc(C)c(C)c2)[nH]c(C)c1C(C)=O returned Beta apoptosis 3, Calb FLC 2, CSC inhib -1, SKKanGAS inh 0, MPTP block 9 and Mdm2-MdmX inh -15.
For Cc1cc(/C=C2\SC(=O)N(C)C2=O)c(C)n1-c1ccc(S(N)(=O)=O)cc1 the results were Beta apoptosis -6, Calb FLC 3, CSC inhib -2, SKKanGAS inh 11, MPTP block 0 and Mdm2-MdmX inh 1.
For O=C(CNC(=O)c1ccccc1)NCC(c1ccco1)N1CCCC1 (configuration not stated) the results were Beta apoptosis 0, CSC inhib -18, MPTP block -1 and Mdm2-MdmX inh 15.
Screening O=C(Nc1nccs1)c1cc2cc(Cl)ccc2oc1=O returned Beta apoptosis -7, Calb FLC 2, CSC inhib 0, SKKanGAS inh -8, MPTP block 1 and Mdm2-MdmX inh 21.
`CCCCCNC(=O)C(c1cc2ccccc2o1)n1c(=O)c(-c2ccccc2)nc2ccccc21` (configuration not stated) gave MPTP block 0.
`Cc1csc2nc(O)c(C(=O)NC3CCCCC3C)c(=O)n12` (configuration not stated) gave Calb FLC 12, CSC inhib -9, SKKanGAS inh 20, MPTP block 0 and Mdm2-MdmX inh 21.
Screening Cc1nn(Cc2ccc(Cl)cc2)c(C)c1NC(=O)c1cc(-c2ccc3c(c2)OCO3)on1 returned Beta apoptosis 25, Calb FLC -7, CSC inhib 83*, SKKanGAS inh 18, MPTP block 0 and Mdm2-MdmX inh -6.
For O=C(Oc1ccc(-c2cnc3ccccc3n2)cc1)c1ccc(Cl)c([N+](=O)[O-])c1 the results were Beta apoptosis -8, Calb FLC -16, CSC inhib -10, SKKanGAS inh 74*, MPTP block -2 and Mdm2-MdmX inh -69.
CN(c1ccccc1)S(=O)(=O)c1ccc(C(=O)Nc2nnc(C3CC3)o2)cc1 was read as Beta apoptosis -1, Calb FLC -13, CSC inhib 25, SKKanGAS inh 10, MPTP block 1 and Mdm2-MdmX inh 40.
`Oc1ccccc1-c1nc2c3ccccc3c3ccccc3c2[nH]1` gave Beta apoptosis 6, Calb FLC 3, CSC inhib -3, SKKanGAS inh 86* and MPTP block 2.
Screening O=[N+]([O-])/C=C/c1cn(Cc2ccc(F)cc2)c2ccccc12 returned Beta apoptosis 78*, Calb FLC -21, CSC inhib 137*, SKKanGAS inh 4, MPTP block 0 and Mdm2-MdmX inh 22.
